Experimental data from ChEMBL document CHEMBL3988442, “University of Dundee, Small-Polar-MMV Screening Library” (2021).
Among all 66,000 compounds or so, about 960 (1.5%) showed an effect of 50% or more. For the sample, strong results were picked, then their nearest neighbours and some compounds at random.

System: Trypanosoma brucei
Test: Trypanosoma brucei 72 hour study
Format: functional, organism-based
Set-up: scale not given: in the data most compounds retested in dose-response had high values

Question: Which “Percent Effect” value (30.3 µM, […]) does the source give for `COc1ccc(CNC(C)Cn2cccn2)c(OC)c1OC.Cl` (centres undefined) here?
Answer: 4.713%

Question: And the “Percent Effect” value (10 mM, 10 mM as filed; unlikely as a test dose)?
Answer: -54.3%

Question: With `COc1cc(CNC(C)Cn2ccnc2)cc2c1OCO2.Cl` (centres undefined) as the molecule, how does the “Percent Effect” value (30.3 µM, […]) read?
Answer: 4.669%

Question: For `COc1cc(CNCC(O)c2ccc(C)cc2)cc2c1OCCO2.Cl` (centres undefined), which “Percent Effect” value (30 µM, 30.03 µM) is on record?
Answer: 42.56%

Question: Which “Percent Effect” value (30 µM, 30.03 µM) does the source give for `COc1cc(CNCC(O)c2ccc(F)c(F)c2)cc2c1OCO2` (centres undefined) here?
Answer: 4.493%

Question: `COc1cc(CNC(C)Cn2cccn2)cc2c1OCO2.Cl` (centres undefined) was tested. Which “Percent Effect” value (30.3 µM, […]) did it give?
Answer: -1.111%

Question: For `COc1cc(CNCC(O)c2cccc(F)c2)cc2c1OCO2.Cl` (centres undefined), which “Percent Effect” value (30.3 µM, […]) is on record?
Answer: 81.63%

Question: For `COc1cc(CNCC(O)c2ccc(C)cc2)cc2c1OCO2.Cl` (centres undefined), which “Percent Effect” value (30.3 µM, […]) is on record?
Answer: 100.7%

Question: With `Cl.Cl.c1cncc(COC[C@@H]2CCC[C@@]23CNCCO3)c1` as the molecule, how does the “Percent Effect” value (30.3 µM, […]) read?
Answer: -44.98%

Question: Which “Percent Effect” value (30.3 µM, […]) does the source give for `CC(C)N1CCC2(CC1)C(=O)N(CCN(C)C)c1ccccc12.O=C(O)C(F)(F)F.O=C(O)C(F)(F)F` here?
Answer: 5.685%

Question: With `O=C(O)C(F)(F)F.O=C(O)C(F)(F)F.O=C(O)C(F)(F)F.c1ccc(CN2CC[C@@H]3[C@@H](CO[C@@H]3CNc3ncccn3)C2)nc1` as the molecule, how does the “Percent Effect” value (30.3 µM, […]) read?
Answer: -6.943%

Question: `COc1ccc(CN2C[C@@H]3OCCN(c4ncccn4)[C@@H]3C2)cc1.O=C(O)C(F)(F)F.O=C(O)C(F)(F)F` was tested. Which “Percent Effect” value (30 µM, 30.03 µM) did it give?
Answer: -40.73%

Question: For `COc1cc2nc(NCc3ccc(C)nc3)nc(N)c2cc1OC`, which “Percent Effect” value (30.3 µM, […]) is on record?
Answer: 100.6%

Question: For `O=C(C[C@@H]1COC[C@H]2CN(C3CCC3)C[C@@H]12)NCc1cccnc1.O=C(O)C(F)(F)F.O=C(O)C(F)(F)F`, which “Percent Effect” value (30.3 µM, […]) is on record?
Answer: 12.19%

Question: How did the “Percent Effect” value (30.3 µM, […]) turn out when `COc1ccc(CCNCc2c(C)nn(C)c2N(C)C)cc1OC.Cl` was run?
Answer: -31.69%

Question: `O=C(c1ccccc1-n1cnnn1)N1CCC2(CC1)OCCO2` was tested. Which “Percent Effect” value (30 µM, 30.03 µM) did it give?
Answer: -25.19%

Question: For `O=C(c1ccc(Cl)cc1-n1cnnn1)N1CCC2(CC1)OCCO2`, which “Percent Effect” value (30 µM, 30.03 µM) is on record?
Answer: -30.99%

Question: For `O=C(c1cnn2c1OCCC2)N1CCC2(CC1)OCCO2`, which “Percent Effect” value (30 µM, 30.03 µM) is on record?
Answer: 55.16%

Question: How did the “Percent Effect” value (30.3 µM, […]) turn out when `Cn1ccnc1NC[C@@H]1CCC[C@@H]2CN(Cc3cccnc3)C[C@@H]21.O=C(O)C(F)(F)F` was run?
Answer: -5.749%

Question: For `CN1C[C@H](NC(=O)c2cscn2)[C@@H]2OCCC[C@@H]21.O=C(O)C(F)(F)F`, which “Percent Effect” value (30.3 µM, […]) is on record?
Answer: -88.97%

Question: For `COCCNC(=O)[C@@]12CCO[C@@H]1CCN(Cc1ccncc1)C2.O=C(O)C(F)(F)F.O=C(O)C(F)(F)F`, which “Percent Effect” value (30 µM, 30.03 µM) is on record?
Answer: 13.68%

Question: For `c1ccc(CO[C@H]2C[C@@H]3CN(Cc4cncnc4)C[C@@H]3C2)cc1`, which “Percent Effect” value (30.3 µM, […]) is on record?
Answer: -7.208%

Question: For `c1ccc(CO[C@H]2C[C@@H]3CN(Cc4cccnc4)C[C@@H]3C2)cc1`, which “Percent Effect” value (30.3 µM, […]) is on record?
Answer: 51.09%

Question: `Cc1ncc(CN2C[C@H]3C[C@H](OCc4ccccc4)C[C@H]3C2)cn1` was tested. Which “Percent Effect” value (30.3 µM, […]) did it give?
Answer: 6.96%

Question: Which “Percent Effect” value (30.3 µM, […]) does the source give for `CN(C)CCN1CCN(Cc2nccs2)Cc2cccnc21.O=C(O)C(F)(F)F.O=C(O)C(F)(F)F.O=C(O)C(F)(F)F` here?
Answer: -78.15%

Question: `O=C(NCCc1ccccn1)[C@@]12CCO[C@@H]1CCN(C1CCC1)C2.O=C(O)C(F)(F)F.O=C(O)C(F)(F)F` was tested. Which “Percent Effect” value (30.3 µM, […]) did it give?
Answer: 7.888%

Question: With `O=C(O)C(F)(F)F.O=C(O)C(F)(F)F.c1ccc(OCC2C[C@@H]3[C@@H](C2)OCCN3CC2CCOCC2)nc1` (some centres undefined) as the molecule, how does the “Percent Effect” value (30.3 µM, […]) read?
Answer: -46.45%

Question: `CC(C)c1nc(CC(=O)N2CCN(C)CC2c2ccccc2)cs1` (centres undefined) was tested. Which “Percent Effect” value (30 µM, 30.03 µM) did it give?
Answer: -91.57%

Question: For `CCN1CCN(Cc2nc(CC(C)C)no2)CC1`, which “Percent Effect” value (10 µM) is on record?
Answer: -12.44%

Question: With `CCN1CCN(Cc2csc(C(C)C)n2)CC1` as the molecule, how does the “Percent Effect” value (30.3 µM, […]) read?
Answer: 81.77%

Question: For `COCCCNc1c(C#N)c2c(c3nncn13)CN(C)CC2.Cl`, which “Percent Effect” value (30 µM, 30.03 µM) is on record?
Answer: -37.83%

Question: `Cl.Cl.c1ccc(COC[C@H]2CCC[C@@]23CNCCO3)nc1` was tested. Which “Percent Effect” value (30.3 µM, […]) did it give?
Answer: -51.33%

Question: With `O=C(O)C(F)(F)F.O=C(O)C(F)(F)F.c1cnc(N2CCO[C@H]3CN(CC4CCOCC4)C[C@H]32)nc1` as the molecule, how does the “Percent Effect” value (30.3 µM, […]) read?
Answer: -91.37%

Question: How did the “Percent Effect” value (30.3 µM, […]) turn out when `O=C(O)C(F)(F)F.c1cc(CN2CC[C@@H]3CN(c4cnccn4)C[C@@H]3C2)ccn1` was run?
Answer: -4.355%

Question: What does the source list for `COc1cc(CNC(C)Cn2cccn2)cc2c1OCCO2.Cl` (centres undefined)?
Answer: Percent Effect (30.3 µM, […]): -12.29%; Percent Effect (10 mM, 10 mM as filed; unlikely as a test dose): -15.19%

Question: Which “Percent Effect” value (30.3 µM, […]) does the source give for `COc1cc(CNCC(O)c2ccc(F)cc2F)cc2c1OCO2` (centres undefined) here?
Answer: 68.01%

Question: How did the “Percent Effect” value (30.3 µM, […]) turn out when `COc1cc(CNCC(O)c2ccccc2F)cc2c1OCO2` (centres undefined) was run?
Answer: 55.14%

Question: For `COc1cc(CNC(C)Cn2ccnc2)cc2c1OCCO2` (centres undefined), which “Percent Effect” value (30.3 µM, […]) is on record?
Answer: -9.51%

Question: With `Cc1nc(CN2CCN3C[C@H](Oc4cncnc4)C[C@H]3C2)cs1.O=C(O)C(F)(F)F.O=C(O)C(F)(F)F` as the molecule, how does the “Percent Effect” value (30.3 µM, […]) read?
Answer: -64.45%

Question: `Cc1cnc(N2CC3(CCN(Cc4cccnc4)C3)C2)nc1.O=C(O)C(F)(F)F.O=C(O)C(F)(F)F` was tested. Which “Percent Effect” value (30.3 µM, […]) did it give?
Answer: -6.103%

Question: `O=C(O)C(F)(F)F.O=C(O)C(F)(F)F.c1cnc(N2CCN3C[C@H](Oc4cncnc4)C[C@H]3C2)nc1` was tested. Which “Percent Effect” value (30.3 µM, […]) did it give?
Answer: -14.25%

Question: `CCN1CCc2c(cccc2NC(=O)CN(C)C2CCSC2)C1` (centres undefined) was tested. Which “Percent Effect” value (30 µM, 30.03 µM) did it give?
Answer: -20.21%

Question: Which “Percent Effect” value (30.3 µM, […]) does the source give for `O=C(O)C(F)(F)F.c1cncc(CN2C[C@H]3CCC[C@@H](CNc4cnccn4)[C@H]3C2)c1` here?
Answer: -2.256%

Question: For `Cc1ccc(CN2CC[C@]3(C[C@H](OCc4ccccn4)CO3)C2)o1.O=C(O)C(F)(F)F.O=C(O)C(F)(F)F`, which “Percent Effect” value (30 µM, 30.03 µM) is on record?
Answer: 4.871%

Question: How did the “Percent Effect” value (30.3 µM, […]) turn out when `O=C(c1cc2cc(F)ccc2[nH]1)N1CCC(Nc2ccc(F)cc2)CC1` was run?
Answer: 86.11%

Question: For `O=C(Cc1c[nH]c2ccccc12)N1CCC(Nc2ccccc2)CC1`, which “Percent Effect” value (30.3 µM, […]) is on record?
Answer: -16.2%

Question: How did the “Percent Effect” value (30 µM, 30.03 µM) turn out when `O=C(c1ccc2c(c1)COC2)N1CCC(Nc2ccccc2)CC1` was run?
Answer: 15.22%

Question: How did the “Percent Effect” value (30.3 µM, […]) turn out when `O=C(O)C(F)(F)F.O=C(O)C(F)(F)F.O=C(O)C(F)(F)F.c1cc(CN2CCO[C@H]3[C@H](OCCN4CCCC4)CC[C@@H]32)ccn1` was run?
Answer: -7.413%

Question: Which “Percent Effect” value (30 µM, 30.03 µM) does the source give for `C[C@H]1C[C@H]2CN(Cc3ccccn3)CC[C@@H]2O1.O=C(O)C(F)(F)F.O=C(O)C(F)(F)F` here?
Answer: -2.942%

Question: With `CCOCCN1C[C@@H]2CCCO[C@@H]2[C@H](NC(=O)c2cnoc2C)C1.O=C(O)C(F)(F)F` as the molecule, how does the “Percent Effect” value (30.3 µM, […]) read?
Answer: -87.51%

Question: `O=C(c1csc(-c2ncccn2)n1)N1CCN2CCCCC2C1` (centres undefined) was tested. Which “Percent Effect” value (30 µM, 30.03 µM) did it give?
Answer: 9.676%

Question: Which “Percent Effect” value (30 µM, 30.03 µM) does the source give for `O=C(Cc1csc(-c2ncccn2)n1)N1CCN2CCCCC2C1` (centres undefined) here?
Answer: -4.944%

Question: For `O=C(Cc1ccc(-n2cccn2)cc1)N1CCN2CCCCC2C1` (centres undefined), which “Percent Effect” value (30 µM, 30.03 µM) is on record?
Answer: 56.58%

Question: With `CCS(=O)(=O)N1CCc2ccc(NC(=O)Nc3cccc(C#N)c3)cc21` as the molecule, how does the “Percent Effect” value (30 µM, 30.03 µM) read?
Answer: 29.43%

Question: Which “Percent Effect” value (30.3 µM, […]) does the source give for `O=C(O)C(F)(F)F.O=C(O)C(F)(F)F.O=C1CC[C@@H]2[C@@H](CCN2Cc2ccccn2)N1CC1CC1` here?
Answer: 9.459%

Question: Which “Percent Effect” value (30 µM, 30.03 µM) does the source give for `CC(N)Cc1ccccc1Sc1ccccc1.O=C(O)/C=C\C(=O)O` (centres undefined) here?
Answer: 99.41%

Question: Which “Percent Effect” value (30 µM, 30.03 µM) does the source give for `CNC(C)Cc1ccccc1Sc1ccc(O)cc1.Cl` (centres undefined) here?
Answer: -13.84%

Question: With `CC(N)Cc1ccccc1Sc1ccc(O)cc1.CC(N)Cc1ccccc1Sc1ccc(O)cc1.O=C(O)C(=O)O` (centres undefined) as the molecule, how does the “Percent Effect” value (30 µM, 30.03 µM) read?
Answer: 73.02%

Question: `O=C(O)C(F)(F)F.O=C(O)C(F)(F)F.c1cncc(O[C@H]2CC[C@H]3[C@H]2OCCN3C2CCCC2)c1` was tested. Which “Percent Effect” value (30 µM, 30.03 µM) did it give?
Answer: -21.55%

Question: With `CN(C)[C@@H]1CN(C(=O)Cc2cccs2)[C@@H]2CCCO[C@H]12.O=C(O)C(F)(F)F` as the molecule, how does the “Percent Effect” value (30.3 µM, […]) read?
Answer: -91.09%

Question: For `COCCN1CC[C@]2(CN(Cc3cccnc3)C[C@H]2C)C1=O.O=C(O)C(F)(F)F.O=C(O)C(F)(F)F`, which “Percent Effect” value (30.3 µM, […]) is on record?
Answer: -47.24%

Question: For `CN1C(Cn2cccn2)C[C@@H]2CN(Cc3cccnc3)CC[C@@H]21.O=C(O)C(F)(F)F.O=C(O)C(F)(F)F.O=C(O)C(F)(F)F.O=C(O)C(F)(F)F` (some centres undefined), which “Percent Effect” value (30.3 µM, […]) is on record?
Answer: -14.63%

Question: With `COCCN1CCO[C@@H]2CN(S(=O)(=O)c3cccnc3)C[C@@H]2C1.O=C(O)C(F)(F)F.O=C(O)C(F)(F)F` as the molecule, how does the “Percent Effect” value (30.3 µM, […]) read?
Answer: -14.72%
